This passage reports PBM binding z-score results from the supplement of paper PMC6555819.

This assay has as its system VDR:RXRa (NR concentration 270 nM, RXRa partner concentration 90 nM). In words: PBM binding z-score (relative to random genomic background probes); higher = stronger binding; sequences stand for … in GC…GCGATTGACAGCGTAGAATGAAGG
The method, then: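 Protein-binding microarray (Agilent 4x180K custom design, double-stranded 60-nt probes: 5' GC cap, 34-nt variable region, 24-nt constant primer region; full probe sequence given). Purified or IVT nuclear receptor:RXRα heterodimers (3:1 NR:RXRα, mostly 270:90 nM) or homodimers were incubated for 1 h in PBS with 2% milk and no ligand, then detected with Alexa488 antibodies. Fluorescence from o1-orientation probes (~5 replicates averaged) was converted to z-scores against 500 random hg19 background probes. Variable regions are seed direct-repeat (DR0–DR5) sites, all their single-nucleotide variants and half-site ablations.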
Turning to TGTCAAAGTTCAAAGGTAGCGTAAGTATCCACAC, the PBM binding z-score came out at 4.76.

For ATACCAAAGTGATCGTGAGGTCGTTGATACTAAC, the PBM binding z-score was determined as 2.02.

In turn, AGAATGAGCTTATACGTAGATCAGGGAAGAAAGT displayed a PBM binding z-score of -0.451.

On to ATCTCTAGGTAACCAAGCTCAGTGAATGCCGAAC, for which the PBM binding z-score was -0.169.

For CAAACTAGTTCAAGGTCAAAGTCGGTTTGTGCCA, the PBM binding z-score was 4.92.

TCTATTAGTTGATTAGGGCAAGCGAAACAGCGGA displayed a PBM binding z-score of 0.402.

For the sequence CCTAGTTGGTCAGGATGTCACACACCGGATATGA, the PBM binding z-score stood at 0.176.

With ATCTCTAGGTAAAGTTCAGTGATAGATCGATAGA, the PBM binding z-score worked out at 1.47.

Turning to ACAGACAGGTGATGATGGTAACTCAGGCTATCAT, the PBM binding z-score is -0.153.

CGTACTAGGTCAGAACAGGACAGTGAAGGATGAT yielded a PBM binding z-score of 0.861.

As for AGTCAAAGTTCATCTAGATAACGTAAGATATGCT, the PBM binding z-score is 4.66.

The sequence CCGACTGGGGCATAAGGTTACCATGAGCCAGCCC came in with a PBM binding z-score of 0.177.

In the case of AGTCAAAGTTCAGGACGATGTAACGTAAAGCACG, the PBM binding z-score was 2.56.

The sequence TTACCAAGGTAAAGGTCGTTGATCCCTCTGTAGA gave a PBM binding z-score of 2.34.

For ACTACCAGGCCAAGTTTGGGTCACTCAAACAAAG, the PBM binding z-score was 1.08.

As to CCGACTGGGGCAAGGTTACCGTAACGCACAGCCA, the PBM binding z-score is -0.0549.

With CGGACTAGGTCATCCAGGACAGTGAATACATTGA, the PBM binding z-score is 4.36.

CCTACTGGGCCACGAAAGGTCATTCATTCAGTGA registered a PBM binding z-score of 4.43.

GCAGACAGGTGAAACGCAGGTAACTCAAGGTGGC came in with a PBM binding z-score of -0.431.

Sequence GCGACTGGGGCAAAGCAGGTTACCATCAGGTTGG showed a PBM binding z-score of -0.194.

AGAATGAAGTTATTAAGATCAGGGAATTGCGGTC gave a PBM binding z-score of -0.316.

ATCGAAAGGTCGAGGGTGAGTATACCCACCCGAA registered a PBM binding z-score of 2.68.

As to AGAATCAGGTTATTAAGATCAGGGAATTGCGGTC, the PBM binding z-score is 1.08.

In the case of TCGAGTAGGTTACCAATGGGGCAATCAGCTTTCT, the PBM binding z-score amounted to 0.0268.

TCTCGGAGGACACGAAGGTCAGTGCTTTCCAGAG registered a PBM binding z-score of 2.08.

In turn, TCTAGTTGGTCAATGGTCACACACTCGAAATGCG showed a PBM binding z-score of 0.851.

Sequence CAAACTAGGTCAAGAGGTAAAAGTCCGCTTCCCG came in with a PBM binding z-score of 2.17.

Regarding TGAATGAGGTTAAAGATTAGGGAACGTGGCGTCG, the PBM binding z-score was 1.44.

TTTACAGGGTCAAAGGCCAGAGTACGAATGTCGA gave a PBM binding z-score of 4.79.

Sequence AGAACGAGGGCAATGAGTTGATATCACGGGTGGC had a PBM binding z-score of 5.09.

In the case of ATCGAAAGGTCCAGGTGAGTATAGAGAAAGGGAA, the PBM binding z-score was 0.18.

As to TCTCGGAGGACATGAAGGTCAGAGCTTTCCAGAG, the PBM binding z-score worked out at 1.77.

As to CCTGGTAGGTCATGGTCAGCTAATCTACAGTATG, the PBM binding z-score was found to be 1.89.

On to CAAACTAGGTCAAGAGATCAAAGTCCGCTTCCCG, for which the PBM binding z-score turned out to be 1.59.

Sequence ATATGTAGGTTAGCTGGGGTCATTCAGACTAGGC showed a PBM binding z-score of 6.27.

Sequence GCATATACGTAATACAAGGTGAAAGTCCGATTGT showed a PBM binding z-score of 0.232.

Sequence TCCTGTAGATCAAAGGTTAAGAAAGCCGAAGCCT showed a PBM binding z-score of 1.44.

On to CCTCGGATGACAACAGGAGGTCAGAGCTGCCAGA, for which the PBM binding z-score is 1.55.

As for TCTTGTAGATCAAAGGTTAAGAAGGCCGAAGCCT, the PBM binding z-score came out at 2.65.

The sequence TGAATGAGGTTATAAGATCGGGGAACGTTGCAAA came in with a PBM binding z-score of 0.904.
